# Reference: PubChem BioAssay AID1460 (National Center for Advancing Translational Sciences (NCATS), 2008)
# Among all 270,000 compounds or so, about 5,800 (2.1%) were called active. Roughly 16% stayed inconclusive and do not appear here. Calls come from the whole dose curve; as a rule, active = well fitted inhibition curve with a large enough effect; inconclusive = small, poorly fitted or top-dose-only effect; inactive = flat fitted curve, though single readings scatter. Shown is part of a subset that was picked to be rich in actives.
# Molecular target: Microtubule-associated protein tau (Homo sapiens) (UniProt P10636)
# Sequence (P10636 561-689 P618L limits assumed): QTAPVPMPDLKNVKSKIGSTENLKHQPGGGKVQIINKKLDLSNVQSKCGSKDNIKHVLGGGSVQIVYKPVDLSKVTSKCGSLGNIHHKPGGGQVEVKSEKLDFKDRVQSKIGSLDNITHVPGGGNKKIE
# Experiment: qHTS for Inhibitors of Tau Fibril Formation, Thioflavin T Binding; note: nearly all actives have a fitted effect of over 55% in size
# Settings: recombinant tau K18 P301L, heparin-induced fibrillization, ThT fluorescence; series mostly up to 57.4 µM; activity, negative = inhibition: at the top concentration
# Procedure, shortened: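 Using a mix of unlabeled (15 uM) and Alexa 594-labeled (0.24 uM) tau K18 P301L, heparin-triggered fibrillization over 6 hr at 37 C was scored by ThT fluorescence.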
# % is set by controls: 0 for no effect and ±100 for the full control effect; potency is the fitted concentration of half-maximal effect.
SMILES,"activity, negative = inhibition",Potency
CCc1ccc(NC(=O)CSc2nc3c([nH]c4ccccc43)c(=O)n2-c2cccc(OC)c2)cc1,13.6% (inactive),–
COc1ccc(CCNC(=O)c2ccc3c(c2)sc2nc(-c4ccc(C)cc4)cn23)cc1OC,16.4% (inactive),–
CCOc1ccccc1NC(=O)Cn1c(=O)n(Cc2ccccc2)c(=O)c2c(C)c(C(=O)N(C)C)sc21,-3.85% (inactive),–
CCOC(=O)c1cc(-c2ccc(OC)c(S(=O)(=O)Nc3ccc(OC)cc3OC)c2)on1,-17.3% (inactive),–
CCOc1ccc(-n2nc3ccc(NC(=O)c4ccc(OC)c(Cl)c4)cc3n2)cc1,-17.4% (inactive),–
COC(=O)c1cc(NC(=O)c2sc3ccccc3c2Cl)cc(C(=O)OC)c1,-2.46% (inactive),–
COC(=O)c1[nH]c2ccc(Br)cc2c1NC(=O)Oc1ccccc1,–,15.8 µM (active)
O=C(Nc1ccc(F)cc1F)c1cnn(-c2ccc(F)cc2)c1-n1cccc1,7.82% (inactive),–
Cc1ccc2c(=O)c(C(=O)c3ccc(Cl)cc3)cn(CC(=O)NC3CCCCC3)c2n1,-11.7% (inactive),–
O=[N+]([O-])c1cc([N+](=O)[O-])c2cccnc2c1O,–,12.6 µM (active)
N#C/C(=C\C1=C(N2CCOCC2)C(=C\c2ccccc2)/CC1)C(=O)Nc1ccccc1F,–,3.16 µM (active)
Fc1ccccc1Oc1ncnc2c1oc1ccccc12,0.723% (inactive),–
Oc1ccc(N=Nc2nccs2)c(O)c1,–,3.55 µM (active)
CCCNC(=O)C1CCN(c2nc3ccc(C)cc3[nH]2)CC1,-0.761% (inactive),–
Cc1cc(C)c2sc(NC(=O)c3ccc(S(=O)(=O)N4CCCC4)cc3)nc2c1,5.67% (inactive),–
COc1ccc(NC(=O)CN2CCCN(Cc3ccccc3)S2(=O)=O)cc1,6.18% (inactive),–
Cc1c(NC(=O)CCC2CCCCC2)cc(C(=O)N2CCOCC2)cc1[N+](=O)[O-],-8.07% (inactive),–
CC(=O)Nc1ccc(S(=O)(=O)N2CCN(c3ccccc3)CC2)cc1,-2.11% (inactive),–
O=C(N/N=C/c1ccc([N+](=O)[O-])cc1)c1c[nH]c2ccccc12,–,2.82 µM (active)
COC(=O)c1sc(=S)n(-c2ccccc2)c1N,-17% (inactive),–
Cn1c(=O)sc2cc(NS(=O)(=O)c3ccc(C(C)(C)C)cc3)ccc21,-1.27% (inactive),–
O=C(NC(=S)Nc1ccc(S(=O)(=O)N2CCOCC2)cc1)c1ccccc1[N+](=O)[O-],-0.152% (inactive),–
COc1ccccc1N=Cc1c(O)c2ccccc2oc1=O,-10.1% (inactive),–
Cc1cc(Nc2ccccc2)nc(N)n1,0.943% (inactive),–
COc1cc(COCC(O)CN2CCN(Cc3ccc4c(c3)OCO4)CC2)cc(OC)c1OC (stereo not drawn),-0.845% (inactive),–

SMILES,"activity, negative = inhibition",Potency
Cc1ccc(C(=O)c2ccc(N3CCN(C)CC3)c([N+](=O)[O-])c2)cc1,2.39% (inactive),–
O=C(c1ccc(Br)cc1)N(Cc1cccs1)c1ccc(F)cc1,-14% (inactive),–
CCOC(=O)c1[nH]c(C)c(CCC(=O)NCc2ccccc2C)c1C,4.91% (inactive),–
COc1ccc2c(c1)C(C)=CC(C)(C)N2C(=O)CNCc1ccc2c(c1)OCO2,-5.39% (inactive),–
COc1ccccc1CSc1nc2ccccc2[nH]1,-17.4% (inactive),–
Cc1ccc(-c2nc3cccc(C)n3c2Nc2ccc3c(c2)OCCO3)cc1,-16.2% (inactive),–
CCOC(=O)c1c(NC(=O)/C(C#N)=C/c2ccccc2)sc2c1CCC2,-11.2% (inactive),–
CC1CCCN(S(=O)(=O)c2ccc3[nH]c(=O)cc(C(=O)NCCc4ccc(Cl)cc4)c3c2)C1 (stereo not drawn),6.2% (inactive),–
Clc1ccc(CN2CCN(/N=C/c3cccnc3)CC2)cc1,-5.56% (inactive),–
CCCCNC(=S)NNC(=O)c1cc(C)on1,-2.68% (inactive),–
CCOC(=O)c1c(S(=O)(=O)N2CCC(C(=O)NCc3ccccc3OC)CC2)c(C)n(C)c1C,7.16% (inactive),–
Oc1ccc(N=Cc2sc3ccccc3c2Cl)cc1,–,7.08 µM (active)
CCOC(=O)/C(=N\Nc1ccccc1[N+](=O)[O-])c1csc(Nc2ccccc2)n1,–,5.01 µM (active)
CCc1nnc2c3ccccc3nc(N3CCN(c4ccc(C)cc4C)CC3)n12,-13.5% (inactive),–
CCOc1ccc(C(=O)Nc2ccc3nc4c(c(Nc5ccccc5OC)c3c2)CCCC4)cc1,–,14.1 µM (active)
COc1ccc(-c2nn3c(=O)cc(CN4CCN(C(=O)c5ccc(OC)c(OC)c5)CC4)nc3s2)cc1,-16.3% (inactive),–
COc1cccc(N2CCN(S(=O)(=O)c3ccc4c(c3)CCCN4C(C)=O)CC2)c1,-2.31% (inactive),–
Cc1n[nH]c(=O)nc1N/N=C/c1cccs1,-16.7% (inactive),–
Cc1ccc(N=Nc2c(C)[nH]n(-c3ccccc3)c2=O)cc1,0.0892% (inactive),–
COc1ccc(CNC(=O)CSc2n[nH]c(-c3ccc(F)cc3)n2)cc1,-4.28% (inactive),–
CCc1ccc(NC(=O)C2CCCN2S(=O)(=O)c2ccc3nc(-c4ccccc4)[nH]c3c2)cc1 (stereo not drawn),-0.653% (inactive),–
CCCCNC(=O)CSc1nc2cc3c(cc2c(=O)n1CCCCCC(=O)NCc1ccc2c(c1)OCO2)OCO3,-5.94% (inactive),–
CCN(CC)S(=O)(=O)c1ccc(C(=O)N=c2sc3cccc(OC)c3n2C)cc1,2.64% (inactive),–
Cc1cc2nn(-c3ccc(Cl)cc3)nc2cc1NC(=O)C(C)C,4.08% (inactive),–
COc1cc(=O)[nH]c(=O)n1C(=O)Cc1ccccc1,-6.37% (inactive),–

SMILES,"activity, negative = inhibition",Potency
COc1cc(/C=N/NC(=O)c2ccccc2)ccc1OS(=O)(=O)c1ccccc1,-1.52% (inactive),–
CCOC(=O)c1sc(=S)n(-c2cccc(OC)c2)c1N,0.563% (inactive),–
CCOC(=O)c1csc(NC(=O)Nc2cccc(OC)c2)n1,3.55% (inactive),–
COc1ccc(Cc2nc3ccc(C(=O)NCc4ccccc4C)cc3o2)cc1,-12.9% (inactive),–
COc1ccc(S(=O)(=O)c2cn(C)c3cc(N4CCCCC4)c(F)cc3c2=O)cc1,0.721% (inactive),–
Cc1c(/C=N\NC(=O)c2cc3ccccc3o2)c2ccccc2n1C,–,3.55 µM (active)
c1ccc(-n2nnnc2N2CCOCC2)cc1,4.05% (inactive),–
CCOc1ccc(C(NC(=O)c2cc(OC)c(OC)c(OC)c2)c2cc(Cl)c3cccnc3c2O)cc1 (stereo not drawn),4.92% (inactive),–
CCOC(=O)c1c(C)[nH]c(C)c1S(=O)(=O)NCC(=O)NCc1cccc(C)c1,3.96% (inactive),–
COC(=O)CC1Oc2ccccc2-n2cc(-c3ccccc3)nc21 (stereo not drawn),-13.4% (inactive),–
CC1Cc2cc(S(=O)(=O)CCC(=O)Nc3ccc(F)c(Cl)c3)ccc2N1C(=O)C1CC1 (stereo not drawn),1.55% (inactive),–
O=[N+]([O-])c1cccc(Nc2c3ccccc3nc3ccccc23)c1,-7.21% (inactive),–
O=C(CN1C(=O)COc2ccc(S(=O)(=O)N3CCCCCC3)cc21)N1CCN(c2cccc(C(F)(F)F)c2)CC1,-6.43% (inactive),–
COc1ccc(S(=O)(=O)NCC(c2ccc(N(C)C)cc2)N2CCCC2)cc1 (stereo not drawn),6.51% (inactive),–
Oc1ccc(/C=N/NC2=NCCCCC2)c(O)c1,-11.4% (inactive),–
COc1cc(CNC(=O)c2cc3n(n2)CCCN(Cc2cccc(F)c2)C3=O)cc(OC)c1OC,-16.7% (inactive),–
CCOC(=O)c1c(NC(=O)CCC(=O)NCc2ccco2)sc2c1CCCC2,-11.9% (inactive),–
Cc1ccc(CCNC(=O)c2ccc(CNS(=O)(=O)c3ccc(C)cc3)cc2)cc1,-7.58% (inactive),–
CC(C)C(=O)Nc1nc2c(s1)CC(C(C)(C)C)CC2 (stereo not drawn),-5.04% (inactive),–
CCCCc1nn2c(=O)cc(COC(=O)c3ccc(NC(=O)c4ccccc4C)cc3)nc2s1,-1.76% (inactive),–
CCOC(=O)c1c(NC(=O)c2cccs2)sc(C)c1C,4.08% (inactive),–
COc1ccc(Cl)cc1NC(=O)CCn1c(=O)c2cccn2c2ccccc21,-13.7% (inactive),–
CCC(=O)Nc1ccc(C(=O)Nc2cccc(OC)c2)cc1,-2.56% (inactive),–
COC(=O)C1=C(C)NC2=C(C(=O)c3ccccc32)C1c1ccc(-c2ccc(C(=O)O)cc2)o1 (stereo not drawn),–,8.91 µM (active)
O=C(Cn1c(-c2cccs2)cc2ccccc21)NCCc1ccc(Cl)cc1,1.45% (inactive),–

SMILES,"activity, negative = inhibition",Potency
COc1ccccc1CNc1nccn(-c2ccc(F)cc2)c1=O,1.99% (inactive),–
NC(=O)c1sc2nc3c(c(-c4ccccc4)c2c1N)CCC3,-18% (inactive),–
COc1cccc(-n2c(=O)c3c(C)c(C(=O)N(C)C)sc3n(Cc3cccc(C)c3)c2=O)c1,-11% (inactive),–
CCc1cccc(C)c1Nc1c(-c2ccc(N(C)C)cc2)nc2ncccn12,–,14.1 µM (active)
CCOC(=O)c1c(C)[nH]c(C)c1S(=O)(=O)N1CCCC(C(=O)NCc2ccccc2Cl)C1 (stereo not drawn),-14.6% (inactive),–
CC1CCC(NS(=O)(=O)c2ccc3c(c2)n(C)c(=O)c(=O)n3C)CC1 (stereo not drawn),-10.1% (inactive),–
Cc1ccc(CCNC(=O)Cn2c(-c3cccs3)cc3cc(F)ccc32)cc1,-0.536% (inactive),–
Cc1ccc(Cl)cc1N1CCN(C(=O)c2cccn3c(=O)c4cc(Cl)ccc4nc23)CC1,1.52% (inactive),–
COc1cc(Br)cc(/C=N/c2ncn[nH]2)c1O,–,14.1 µM (active)
CCOC(=O)c1c(NC(=S)NC(=O)c2ccco2)sc2c1CCCC2,-18% (inactive),–
COc1ccc(Cl)cc1C(=O)NNC(=S)NC(=O)/C=C/c1ccco1,–,11.2 µM (active)
O=C(Nc1nc(-c2ccc(-c3ccccc3)cc2)cs1)c1cnccn1,-14.1% (inactive),–
CCOC(=O)c1cc(-c2ccccc2)n(CCC(=O)Nc2ccccc2CC)c1C,-1.04% (inactive),–
CCCC(=O)Nc1ccc(C(=O)N/N=C/c2ccc[nH]2)cc1,–,15.8 µM (active)
O=C(Nc1cccc([N+](=O)[O-])c1)Nc1ccc(Cl)cn1,-5.31% (inactive),–
CCOC(=O)c1c(NC(=O)COc2cc(C)ccc2C(C)C)sc(C)c1C,–,25.1 µM (active)
CCOC(=O)c1cc(-c2ccccc2)n(-c2cccc(C(=O)Nc3cc(OC)cc(OC)c3)c2)c1C,2.87% (inactive),–
CCOc1ccccc1C(=O)NCC(c1ccc(N(C)C)cc1)N1CCCC1 (stereo not drawn),5.21% (inactive),–
CCOC(=O)N1CCc2c(sc3c2C(=O)NC(c2ccccc2F)N3)C1 (stereo not drawn),-16.9% (inactive),–
CC[C@@H]1Cc2cc(O)ccc2C2=C1c1ccc(O)cc1C[C@H]2CC,–,17.8 µM (active)
N#Cc1c(NC(=O)CCCl)sc2c1CCCCC2,0.0781% (inactive),–
CCOc1ccc(C(=O)/C=C/c2cn(CC(O)CN3CCCCCC3)c3ccccc23)cc1 (stereo not drawn),–,12.6 µM (active)
CCOC(=O)c1cccc(NC(=O)c2cc(S(=O)(=O)N3CCCC(C)C3)cn2C)c1 (stereo not drawn),3.72% (inactive),–
